Tests used:
[1] = molecular target: Ribosomal protein S6 kinase alpha-6 (Homo sapiens) (UniProt Q9UK32); conditions: at 1 µM;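 note: each value is a mean inhibition of RSK4 from a GSK PKIS panel screen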
[2] = molecular target: T1, Serine/threonine-protein kinase Sgk1 (Homo sapiens) (UniProt O00141); conditions: at 0.1 µM
T1 sequence (whole entry): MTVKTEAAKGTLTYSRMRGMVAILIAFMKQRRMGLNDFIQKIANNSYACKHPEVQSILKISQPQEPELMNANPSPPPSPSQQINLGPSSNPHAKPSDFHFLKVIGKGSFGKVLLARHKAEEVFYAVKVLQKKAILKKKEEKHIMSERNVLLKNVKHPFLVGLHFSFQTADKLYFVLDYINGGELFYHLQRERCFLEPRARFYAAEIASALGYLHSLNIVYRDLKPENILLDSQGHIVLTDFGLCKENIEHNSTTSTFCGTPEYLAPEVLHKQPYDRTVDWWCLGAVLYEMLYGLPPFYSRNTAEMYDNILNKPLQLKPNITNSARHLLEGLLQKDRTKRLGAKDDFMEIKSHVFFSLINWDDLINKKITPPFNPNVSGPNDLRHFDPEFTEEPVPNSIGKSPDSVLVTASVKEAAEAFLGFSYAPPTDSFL

[3] = molecular target: T1, Serine/threonine-protein kinase Sgk1 (Homo sapiens); conditions: at 1 µM
[4] = molecular target: T2, Serine/threonine-protein kinase Sgk2 (Homo sapiens) (UniProt Q9HBY8); conditions: at 0.1 µM
T2 sequence (whole entry): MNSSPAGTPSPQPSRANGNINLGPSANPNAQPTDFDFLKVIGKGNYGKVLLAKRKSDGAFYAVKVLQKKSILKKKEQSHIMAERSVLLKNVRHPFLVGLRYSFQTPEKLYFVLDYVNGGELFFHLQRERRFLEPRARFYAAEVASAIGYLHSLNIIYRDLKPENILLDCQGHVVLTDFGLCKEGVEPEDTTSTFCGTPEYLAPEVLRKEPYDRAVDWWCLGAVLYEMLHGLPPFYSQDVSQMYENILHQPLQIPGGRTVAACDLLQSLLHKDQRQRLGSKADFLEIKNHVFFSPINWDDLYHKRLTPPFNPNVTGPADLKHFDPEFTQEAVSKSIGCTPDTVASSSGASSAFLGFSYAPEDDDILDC

[5] = molecular target: T2, Serine/threonine-protein kinase Sgk2 (Homo sapiens); conditions: at 1 µM
[6] = molecular target: T3, Serine/threonine-protein kinase Sgk3 (Homo sapiens) (UniProt Q96BR1); conditions: at 0.1 µM
T3 sequence (whole entry): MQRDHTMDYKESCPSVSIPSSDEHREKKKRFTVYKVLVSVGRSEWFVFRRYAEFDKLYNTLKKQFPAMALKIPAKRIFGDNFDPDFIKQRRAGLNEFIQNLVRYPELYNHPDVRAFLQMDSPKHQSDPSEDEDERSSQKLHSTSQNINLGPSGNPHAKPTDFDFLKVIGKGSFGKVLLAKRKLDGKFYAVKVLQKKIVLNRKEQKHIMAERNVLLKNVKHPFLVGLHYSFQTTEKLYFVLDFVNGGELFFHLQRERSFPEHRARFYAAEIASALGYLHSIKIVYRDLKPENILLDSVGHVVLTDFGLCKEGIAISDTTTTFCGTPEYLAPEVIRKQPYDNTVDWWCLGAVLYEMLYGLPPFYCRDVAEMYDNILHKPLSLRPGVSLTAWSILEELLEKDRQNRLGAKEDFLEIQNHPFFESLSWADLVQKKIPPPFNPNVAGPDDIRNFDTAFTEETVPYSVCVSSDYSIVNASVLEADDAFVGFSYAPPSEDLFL

[7] = molecular target: T3, Serine/threonine-protein kinase Sgk3 (Homo sapiens); conditions: at 1 µM
[8] = molecular target: 5'-AMP-activated protein kinase catalytic subunit alpha-1 (Homo sapiens) (UniProt Q13131); conditions: at 0.1 µM
Sequence of 5'-AMP-activated protein kinase catalytic subunit alpha-1 (Homo sapiens) (Q13131 whole entry, looked up): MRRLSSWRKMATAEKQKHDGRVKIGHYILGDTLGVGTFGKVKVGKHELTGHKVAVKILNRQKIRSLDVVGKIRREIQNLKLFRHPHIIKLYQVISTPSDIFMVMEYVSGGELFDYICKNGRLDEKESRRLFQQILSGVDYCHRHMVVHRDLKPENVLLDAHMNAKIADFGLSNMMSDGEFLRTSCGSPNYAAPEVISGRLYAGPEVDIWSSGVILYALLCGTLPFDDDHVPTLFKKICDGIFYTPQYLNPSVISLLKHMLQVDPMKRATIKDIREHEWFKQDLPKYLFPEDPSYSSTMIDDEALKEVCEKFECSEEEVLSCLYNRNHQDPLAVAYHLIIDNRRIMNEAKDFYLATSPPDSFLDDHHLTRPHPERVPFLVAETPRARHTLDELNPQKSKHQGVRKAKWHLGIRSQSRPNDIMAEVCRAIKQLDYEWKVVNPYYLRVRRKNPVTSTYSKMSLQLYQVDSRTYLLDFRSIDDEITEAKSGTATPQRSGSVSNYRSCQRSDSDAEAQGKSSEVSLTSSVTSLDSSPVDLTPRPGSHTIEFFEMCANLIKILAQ

[9] = molecular target: 5'-AMP-activated protein kinase catalytic subunit alpha-1 (Homo sapiens) (UniProt Q13131); conditions: at 1 µM
[10] = molecular target: 5'-AMP-activated protein kinase catalytic subunit alpha-2 (Homo sapiens) (UniProt P54646); conditions: at 0.1 µM
Sequence of 5'-AMP-activated protein kinase catalytic subunit alpha-2 (Homo sapiens) (P54646 whole entry, looked up): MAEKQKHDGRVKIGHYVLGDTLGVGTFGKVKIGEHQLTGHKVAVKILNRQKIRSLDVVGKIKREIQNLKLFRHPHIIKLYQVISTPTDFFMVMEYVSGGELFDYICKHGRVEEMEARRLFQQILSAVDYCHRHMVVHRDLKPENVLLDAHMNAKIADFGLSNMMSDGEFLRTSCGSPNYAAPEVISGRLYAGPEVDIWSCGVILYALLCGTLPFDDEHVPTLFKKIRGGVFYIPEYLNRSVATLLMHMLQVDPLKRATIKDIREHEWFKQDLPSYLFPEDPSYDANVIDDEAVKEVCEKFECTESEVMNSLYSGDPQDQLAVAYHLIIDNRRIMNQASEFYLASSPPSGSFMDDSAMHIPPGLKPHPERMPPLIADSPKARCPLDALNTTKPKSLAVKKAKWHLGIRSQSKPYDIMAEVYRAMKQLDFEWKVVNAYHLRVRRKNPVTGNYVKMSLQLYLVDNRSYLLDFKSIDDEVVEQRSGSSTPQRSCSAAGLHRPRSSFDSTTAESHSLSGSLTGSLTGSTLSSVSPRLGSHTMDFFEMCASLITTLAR

[11] = molecular target: 5'-AMP-activated protein kinase catalytic subunit alpha-2 (Homo sapiens) (UniProt P54646); conditions: at 1 µM
[12] = molecular target: T4, NUAK family SNF1-like kinase 1 (Homo sapiens) (UniProt O60285); conditions: at 0.1 µM
T4 sequence (whole entry): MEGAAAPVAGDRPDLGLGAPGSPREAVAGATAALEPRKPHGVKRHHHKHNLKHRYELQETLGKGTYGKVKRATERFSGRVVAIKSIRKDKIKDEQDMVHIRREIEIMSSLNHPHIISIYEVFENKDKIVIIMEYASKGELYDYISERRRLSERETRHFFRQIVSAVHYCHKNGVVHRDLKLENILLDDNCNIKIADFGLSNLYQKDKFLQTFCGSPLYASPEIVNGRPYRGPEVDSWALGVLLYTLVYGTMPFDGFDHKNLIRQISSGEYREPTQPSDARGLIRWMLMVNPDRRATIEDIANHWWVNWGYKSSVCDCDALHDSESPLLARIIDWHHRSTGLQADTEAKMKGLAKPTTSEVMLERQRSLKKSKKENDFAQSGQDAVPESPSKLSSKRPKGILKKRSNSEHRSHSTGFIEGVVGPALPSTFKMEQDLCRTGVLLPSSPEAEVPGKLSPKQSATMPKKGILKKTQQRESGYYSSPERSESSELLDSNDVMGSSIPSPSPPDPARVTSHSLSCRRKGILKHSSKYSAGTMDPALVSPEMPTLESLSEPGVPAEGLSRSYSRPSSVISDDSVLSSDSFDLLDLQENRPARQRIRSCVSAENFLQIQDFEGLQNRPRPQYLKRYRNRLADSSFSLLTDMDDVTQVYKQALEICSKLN

[13] = molecular target: T4, NUAK family SNF1-like kinase 1 (Homo sapiens); conditions: at 1 µM
[14] = molecular target: T5, Serine/threonine-protein kinase BRSK1 (Homo sapiens) (UniProt Q8TDC3); conditions: at 0.1 µM
T5 sequence (whole entry): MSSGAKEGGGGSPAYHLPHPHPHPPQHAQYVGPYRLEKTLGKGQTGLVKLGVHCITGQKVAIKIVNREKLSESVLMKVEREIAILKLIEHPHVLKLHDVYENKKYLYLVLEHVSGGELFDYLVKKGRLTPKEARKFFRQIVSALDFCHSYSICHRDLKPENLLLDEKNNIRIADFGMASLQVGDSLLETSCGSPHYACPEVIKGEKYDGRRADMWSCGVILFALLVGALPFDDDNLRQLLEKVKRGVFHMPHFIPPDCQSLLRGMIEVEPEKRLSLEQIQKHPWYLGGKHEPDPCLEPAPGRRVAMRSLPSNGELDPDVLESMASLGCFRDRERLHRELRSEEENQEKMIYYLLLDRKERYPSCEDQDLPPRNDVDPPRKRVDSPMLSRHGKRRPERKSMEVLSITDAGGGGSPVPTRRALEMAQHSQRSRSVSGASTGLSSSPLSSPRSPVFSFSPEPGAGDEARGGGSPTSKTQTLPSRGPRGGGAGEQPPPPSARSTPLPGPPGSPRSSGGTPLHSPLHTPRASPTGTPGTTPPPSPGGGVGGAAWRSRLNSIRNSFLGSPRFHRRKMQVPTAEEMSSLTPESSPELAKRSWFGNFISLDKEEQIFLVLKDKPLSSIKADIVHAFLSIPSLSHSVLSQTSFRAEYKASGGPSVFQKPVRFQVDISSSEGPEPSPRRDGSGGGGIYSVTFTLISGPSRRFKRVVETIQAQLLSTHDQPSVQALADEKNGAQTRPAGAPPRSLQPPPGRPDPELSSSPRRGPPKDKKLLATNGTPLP

[15] = molecular target: T5, Serine/threonine-protein kinase BRSK1 (Homo sapiens); conditions: at 1 µM
[16] = molecular target: T6, Serine/threonine-protein kinase BRSK2 (Homo sapiens) (UniProt Q8IWQ3); conditions: at 0.1 µM
T6 sequence (whole entry): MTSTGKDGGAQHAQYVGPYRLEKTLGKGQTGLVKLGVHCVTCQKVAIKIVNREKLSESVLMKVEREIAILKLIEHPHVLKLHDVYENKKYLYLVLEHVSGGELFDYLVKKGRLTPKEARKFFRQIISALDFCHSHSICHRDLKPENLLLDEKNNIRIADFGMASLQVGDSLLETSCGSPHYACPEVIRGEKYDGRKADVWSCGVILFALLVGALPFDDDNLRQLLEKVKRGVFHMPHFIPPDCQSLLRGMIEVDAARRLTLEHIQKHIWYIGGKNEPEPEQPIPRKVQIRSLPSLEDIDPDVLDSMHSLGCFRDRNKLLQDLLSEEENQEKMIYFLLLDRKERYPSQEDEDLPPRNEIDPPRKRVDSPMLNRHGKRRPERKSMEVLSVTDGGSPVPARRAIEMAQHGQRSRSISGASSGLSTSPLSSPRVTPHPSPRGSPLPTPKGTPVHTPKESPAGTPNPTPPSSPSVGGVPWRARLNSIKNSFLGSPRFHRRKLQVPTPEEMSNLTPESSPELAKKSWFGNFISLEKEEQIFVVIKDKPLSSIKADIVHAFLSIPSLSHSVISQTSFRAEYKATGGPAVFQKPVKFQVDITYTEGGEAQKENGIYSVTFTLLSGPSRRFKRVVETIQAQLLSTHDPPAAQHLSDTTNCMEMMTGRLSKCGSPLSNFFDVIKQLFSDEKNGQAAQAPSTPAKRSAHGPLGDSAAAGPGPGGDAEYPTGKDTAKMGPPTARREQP

[17] = molecular target: T6, Serine/threonine-protein kinase BRSK2 (Homo sapiens); conditions: at 1 µM
[18] = molecular target: Calcium/calmodulin-dependent protein kinase type 1D (Homo sapiens) (UniProt Q8IU85); conditions: at 0.1 µM
Sequence of Calcium/calmodulin-dependent protein kinase type 1D (Homo sapiens) (Q8IU85 whole entry, looked up): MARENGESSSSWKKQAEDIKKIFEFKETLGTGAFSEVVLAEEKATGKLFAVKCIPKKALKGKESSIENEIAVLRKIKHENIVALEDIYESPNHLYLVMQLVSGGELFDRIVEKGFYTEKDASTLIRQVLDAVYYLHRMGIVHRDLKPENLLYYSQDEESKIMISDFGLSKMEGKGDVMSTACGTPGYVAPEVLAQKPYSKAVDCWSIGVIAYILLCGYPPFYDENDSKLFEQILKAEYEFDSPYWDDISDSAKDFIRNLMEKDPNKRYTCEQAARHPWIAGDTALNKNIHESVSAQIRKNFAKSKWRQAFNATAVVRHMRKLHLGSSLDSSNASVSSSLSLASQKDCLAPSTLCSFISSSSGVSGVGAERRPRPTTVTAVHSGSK

[19] = molecular target: Calcium/calmodulin-dependent protein kinase type 1D (Homo sapiens) (UniProt Q8IU85); conditions: at 1 µM
[20] = molecular target: Calcium/calmodulin-dependent protein kinase type II subunit alpha (Homo sapiens) (UniProt Q9UQM7); conditions: at 0.1 µM;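 note: reported values are averages (mean inhibition of CAMK2A)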
Sequence of Calcium/calmodulin-dependent protein kinase type II subunit alpha (Homo sapiens) (Q9UQM7 whole entry): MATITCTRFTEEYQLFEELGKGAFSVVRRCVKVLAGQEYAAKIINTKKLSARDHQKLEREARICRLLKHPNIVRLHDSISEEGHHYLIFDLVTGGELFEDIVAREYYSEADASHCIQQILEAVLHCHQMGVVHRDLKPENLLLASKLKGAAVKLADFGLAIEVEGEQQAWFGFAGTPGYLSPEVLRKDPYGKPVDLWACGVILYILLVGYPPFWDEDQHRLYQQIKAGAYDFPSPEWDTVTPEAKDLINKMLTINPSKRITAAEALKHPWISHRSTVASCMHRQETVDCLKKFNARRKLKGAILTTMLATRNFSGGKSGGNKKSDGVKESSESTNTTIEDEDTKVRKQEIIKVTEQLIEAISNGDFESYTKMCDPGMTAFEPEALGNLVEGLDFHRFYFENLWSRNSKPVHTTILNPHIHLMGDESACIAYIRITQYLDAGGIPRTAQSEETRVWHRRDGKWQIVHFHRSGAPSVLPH

Sequence of Ribosomal protein S6 kinase alpha-6 (Homo sapiens) (Q9UK32 whole entry): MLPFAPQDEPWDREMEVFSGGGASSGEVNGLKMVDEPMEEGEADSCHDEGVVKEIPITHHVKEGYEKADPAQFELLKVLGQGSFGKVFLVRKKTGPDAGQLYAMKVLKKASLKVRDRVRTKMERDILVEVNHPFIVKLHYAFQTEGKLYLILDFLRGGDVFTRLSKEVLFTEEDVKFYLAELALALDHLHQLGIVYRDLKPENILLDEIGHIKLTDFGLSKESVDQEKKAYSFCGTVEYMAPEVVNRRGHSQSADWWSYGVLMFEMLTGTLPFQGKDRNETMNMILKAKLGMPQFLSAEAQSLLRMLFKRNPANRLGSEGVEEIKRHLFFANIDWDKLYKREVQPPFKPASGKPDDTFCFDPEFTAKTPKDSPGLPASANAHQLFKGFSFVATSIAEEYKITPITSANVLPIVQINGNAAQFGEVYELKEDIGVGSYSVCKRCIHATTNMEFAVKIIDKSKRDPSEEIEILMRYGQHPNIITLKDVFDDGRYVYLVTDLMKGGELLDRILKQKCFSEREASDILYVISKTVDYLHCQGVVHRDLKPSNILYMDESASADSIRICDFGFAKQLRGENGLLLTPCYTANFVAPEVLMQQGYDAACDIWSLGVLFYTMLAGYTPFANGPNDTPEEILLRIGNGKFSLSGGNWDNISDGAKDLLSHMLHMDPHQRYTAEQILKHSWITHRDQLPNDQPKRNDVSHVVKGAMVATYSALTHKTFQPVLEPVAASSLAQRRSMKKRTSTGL

SMILES | inhibition [1] [%] | inhibition [2] [%] | inhibition [3] [%] | inhibition [4] [%] | inhibition [5] [%] | inhibition [6] [%] | inhibition [7] [%] | inhibition [8] [%] | inhibition [9] [%] | inhibition [10] [%] | inhibition [11] [%] | inhibition [12] [%] | inhibition [13] [%] | inhibition [14] [%] | inhibition [15] [%] | inhibition [16] [%] | inhibition [17] [%] | inhibition [18] [%] | inhibition [19] [%] | inhibition [20] [%]
COc1ccc(-c2nn3ncccc3c2-c2ccnc(Nc3cccc(C(F)(F)F)c3)n2)cc1 | 0.26 | 1.37 | 2.02 | 1.57 | 4.94 | 3.1 | 3.41 | 2.78 | 3.84 | 1.06 | 3.96 | 0.91 | -0.63 | -0.24 | 1.65 | 2.63 | 2.85 | 0.46 | 0.37 | 2.25
CCn1c(-c2nonc2N)nc2c(C#CC(C)(C)O)nc(OCCNC)cc21 | 2.45 | 1.88 | 2.66 | 2.29 | 4.48 | 2.71 | 13.9 | 2.74 | 8.37 | 4.37 | 3.94 | 1.05 | 3.39 | 1.73 | 0.16 | 1.24 | 4.81 | 1.21 | 2.06 | 3.99
O=C1Nc2ccccc2/C1=C/Nc1ccc2[nH]c(=O)[nH]c2c1 | 16.3 | 5.08 | 22.7 | 1.44 | 13.4 | 3.83 | 9.07 | 6.25 | 20 | 4.32 | 12.8 | 12.6 | 46 | 1.38 | 15.7 | 5.21 | 25.8 | -1.27 | 1.07 | 3.83
Cc1ccc2c(-c3ccnc(Nc4ccc5c(c4)OCCO5)n3)c(-c3ccc(C(F)(F)F)cc3)nn2n1 | 0.44 | 0.85 | 1.65 | -0.62 | -1.7 | 0.16 | -1.14 | 0.51 | 3.23 | 0.13 | 1.71 | -1.23 | 1.59 | -0.85 | 1.31 | 0.24 | 0.79 | 0.52 | 9.99 | 0.68
O=C(Nc1ccc(Oc2ccc3[nH]c(NC(=O)c4ccco4)nc3c2)cc1)Nc1cc(C(F)(F)F)ccc1F | 3.95 | 0.67 | -0.62 | 0.44 | 2.52 | 0.1 | -0.97 | 1.07 | 2.39 | 1.95 | 3.81 | 0.89 | 5.7 | 0.62 | -0.05 | -0.37 | 1.01 | 0.46 | 3.08 | 0.33
CCS(=O)(=O)c1ccc(OC)c(Nc2ncc(-c3cccc(OC)c3)o2)c1 | 3.54 | 1.35 | 2.05 | 3.12 | 5.99 | 3.65 | -0.11 | 1.32 | 1.33 | -0.63 | 4.19 | 2.41 | 13.4 | 1.53 | -0.15 | 0.33 | 0.66 | 0.03 | 1.97 | 2.7

— ChEMBL document CHEMBL1961873, “Compounds: GSK PKIS; Assays: Nanosyn kinase panel” (2012)
